Inconclusive results are not listed. Calls of active or inactive are those of the source. The calls were made as follows, unless noted: active = hit-call score of the fitted dose curve at least 0.9, where 1 is the maximum; inconclusive = response in the unintended direction; inactive = score below 0.9.
Experiments:
[1] = Tanguay_ZF_120hpf_SWIM_legacy: (Legacy) Oregon State University Tanguay Lab 120 Hour Post-fertilization zebrafish Assay for Swim Bladder Malformation (AID 2283654);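 also: swim bladder malformation in each larva scored yes or no under brightfield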
How it was run: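 Dechorionated Tropical 5D wild-type embryos, placed singly from 6 hpf, were statically exposed at 28C to 120 hpf with 0.64% DMSO final; swim bladder malformation was scored present/absent by brightfield microscopy, gain of signal relative to DMSO controls.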

[2] = Tanguay_ZF_120hpf_TRUN_legacy: (Legacy) Oregon State University Tanguay Lab 120 Hour Post-fertilization zebrafish Assay for Truncated Body (AID 2283655)
How it was run: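 Tropical 5D wild-type embryos, dechorionated with pronase at 4 hpf, were placed singly in wells at 6 hpf and statically exposed at 28C until 120 hpf, final DMSO 0.64%. Truncated body was scored present/absent by brightfield microscopy.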

[3] = Tanguay_ZF_120hpf_NC_legacy: (Legacy) Oregon State University Tanguay Lab 120 Hour Post-fertilization zebrafish Assay for Notochord and Tail Malformation (AID 2283656)
How it was run: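 Dechorionated Tropical 5D wild-type zebrafish embryos, one per well from 6 hpf, statically exposed to 120 hpf at 28C in 0.64% DMSO final. Notochord distortion scored present/absent by brightfield; dead embryos excluded.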

[4] = read-out: ABC Transporter (ABCB1), ABCB1 (gene 5243); test: CLD_ABCB1_6hr: CellzDirect (CLD) Gene Expression Assay for ABC Transporter (ABCB1) at 6 hours (AID 2283659);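 also: hits raise ABCB1 transcript above the DMSO vehicle baseline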
How it was run: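 Primary human hepatocytes (two donor preparations) dosed daily for two days with chemicals at multiple concentrations, 0.2% DMSO vehicle; harvested 6 h post-dose. ABCB1 mRNA induction quantified by qNPA chemiluminescence; gain-of-signal fitted versus DMSO.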

[5] = read-out: Broad substrate specificity ATP-binding cassette transporter ABCG2 (Homo sapiens) (UniProt Q9UNQ0); test: CLD_ABCG2_6hr: CellzDirect (CLD) Gene Expression Assay for ABC Transporter (ABCG2) at 6 hours (AID 2283660)
How it was run: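 Primary human hepatocytes dosed daily with chemicals at multiple concentrations (0.2% DMSO vehicle), harvested 6 h after dosing. ABCG2 mRNA induction read by quantitative nuclease protection assay (qNPA) chemiluminescence; gain of signal fitted against DMSO baseline.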

[6] = read-out: xenobiotic metabolism (CYP1A1), CYP1A1 (gene 1543); test: CLD_CYP1A1_6hr: CellzDirect (CLD) Gene Expression Assay for xenobiotic metabolism (CYP1A1) at 6 hours (AID 2283661);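 as to AC50: potency for transcript induction above DMSO vehicle baseline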
How it was run: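 Primary human hepatocytes from two donors, compound versus 0.2% DMSO vehicle. CYP1A1 mRNA measured 6 h after dosing by quantitative nuclease protection assay with chemiluminescent read-out; induction fitted relative to DMSO, cytotoxicity flagged by microscopy.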

[7] = system: Thyroperoxidase (TPO), gene 54314; test: CCTE_Simmons_AUR_rTPO: CCTE's Amplex UltraRed Assay for Thyroperoxidase (TPO) Inhibition, Simmons Lab (AID 2283662);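 as to AC50: potency for loss of signal meaning inhibition of peroxidase activity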
How it was run: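 Rat thyroid microsomal TPO + 25 uM AUR in 200 mM K phosphate; cpd 5 nM–87.5 uM [final], 8 conc, 0.5% DMSO; 300 uM H2O2 starts rxn; 37C dark 30 min; endpoint FI 544/590 nm; n=3.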

[8] = read-out: xenobiotic metabolism (CYP1A2), CYP1A2 (gene 1544); test: CLD_CYP1A2_6hr: CellzDirect (CLD) Gene Expression Assay for xenobiotic metabolism (CYP1A2) at 6 hours (AID 2283663);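 as to AC50: potency is for induction meaning a rise in mRNA above DMSO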
How it was run: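 Primary human hepatocytes from two donor preparations, dosed daily with multiple concentrations in 0.2% DMSO and harvested at 6 h. CYP1A2 mRNA induction measured by chemiluminescent qNPA, gain of signal fitted against DMSO; cytotoxicity flagged morphologically.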

[9] = CCTE_Simmons_CellTiterGLO_HEK293T: Viability Assessment in CCTE's Assays for Thyroperoxidase (TPO) Inhibition, Simmons Lab (AID 2283665);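 as to AC50: cells exposed to compound for 24 h before readout; actives reduce ATP signal below DMSO vehicle meaning cytotoxicity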
How it was run: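 HEK293T cells in DMEM with 1% FBS, dosed 24 h at 37C with 8 concentrations, 5 nM–87.5 uM final, 0.5% DMSO. ATP measured by CellTiter Glo luminescence; loss of signal vs DMSO, three biological replicates.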

[10] = read-out: alkyl and aryl transferase (GSTA2), GSTA2 (gene 2939); test: CLD_GSTA2_6hr: CellzDirect (CLD) Gene Expression Assay for alkyl and aryl transferase (GSTA2) at 6 hours (AID 2283666)
How it was run: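 Primary human hepatocytes from two donor preparations were dosed daily with fresh compound at multiple concentrations, 0.2% DMSO vehicle. GSTA2 mRNA was measured at 6 hours by qNPA chemiluminescence; induction fitted relative to DMSO, with cytotoxicity flagged morphologically.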

[11] = Tanguay_ZF_120hpf_TR_legacy: (Legacy) Oregon State University Tanguay Lab 120 Hour Post-fertilization zebrafish Assay for Touch Response (AID 2283667)
How it was run: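 Tropical 5D wild-type zebrafish embryos were exposed statically in sealed, foil-covered plates at 28C until 120 hpf, with 0.64% (vol/vol) final DMSO. Touch response was scored as present or absent; embryos that died were not scored.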

[12] = read-out: organic anion transporter (SLCO1B1), SLCO1B1 (gene 10599); test: CLD_SLCO1B1_6hr: CellzDirect (CLD) Gene Expression Assay for organic anion transporter (SLCO1B1) at 6 hours (AID 2283668);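 also: active means mRNA induction above DMSO baseline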
How it was run: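 Primary human hepatocytes dosed daily with test chemicals (multiple concentrations) in 0.2% DMSO vehicle; harvested at 6 h. SLCO1B1 mRNA quantified by qNPA chemiluminescence, fitted as gain-of-signal versus DMSO; cytotoxicity from phase-contrast morphology flagged alongside.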

[13] = read-out: sulfotransferase (SULT2A), SULT2A1 (gene 6822); test: CLD_SULT2A_6hr: CellzDirect (CLD) Gene Expression Assay for sulfotransferase (SULT2A) at 6 hours (AID 2283669);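 also: hits raise transcript level above the DMSO vehicle baseline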
How it was run: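 Primary human hepatocytes from two donor preparations were dosed daily with chemicals or 0.2% DMSO and harvested at 6 h. Transcript induction read by qNPA chemiluminescence, fitted for gain of signal relative to DMSO; morphology-based cytotoxicity annotated.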

[14] = read-out: glucuronosyltransferase (UGT1A1), UGT1A1 (gene 54658); test: CLD_UGT1A1_6hr: CellzDirect (CLD) Gene Expression Assay for glucuronosyltransferase (UGT1A1) at 6 hours (AID 2283672)
How it was run: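 Primary human hepatocytes from two donor preparations, dosed with fresh solutions in 0.2% DMSO, harvested at 6 h. UGT1A1 mRNA measured by qNPA chemiluminescence; induction fitted upward versus DMSO.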

[15] = read-out: xenobiotic metabolism (CYP1A1), CYP1A1 (gene 1543); test: CLD_CYP1A1_24hr: CellzDirect (CLD) Gene Expression Assay for xenobiotic metabolism (CYP1A1) at 24 hours (AID 2283673);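 also: CYP1A1 mRNA level by quantitative nuclease protection with chemiluminescence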
How it was run: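 Primary human hepatocytes dosed daily with fresh solutions in 0.2% DMSO vehicle. mRNA measured at 24 h by quantitative nuclease protection assay with chemiluminescence; gain-of-signal fit versus DMSO, with morphology-based cytotoxicity flags.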

[16] = read-out: solute carrier (SLC10A1), SLC10A1 (gene 6554); test: LTEA_HepaRG_SLC10A1: Life Technologies and Expression Analysis (LTEA) Assay for solute carrier (SLC10A1) using HepaRG (AID 2283657; active = hit-call score of the fitted dose curve at least 0.9, where 1 is the maximum; inactive = score below 0.9); details: mRNA level, 48 h; actives raise or lower the signal
How it was run: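 Differentiated HepaRG cells were plated 48 h, then exposed in serum-free induction medium for 48 h to 8 concentrations (top 100 uM, half-log steps, 0.5% DMSO). SLC10A1 mRNA was quantified by qRT-PCR normalized to ACTB, GAPDH, POLR2A; bidirectional fit versus DMSO.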

[17] = read-out: matrix metalloproteinase-1 (MMP1), MMP1 (gene 4312); test: LTEA_HepaRG_MMP1: Life Technologies and Expression Analysis (LTEA) Assay for matrix metalloproteinase-1 (MMP1) using HepaRG (AID 2283658; active = hit-call score of the fitted dose curve at least 0.9, where 1 is the maximum; inactive = score below 0.9); details: mRNA level, 48 h; actives raise or lower the signal
How it was run: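 Differentiated HepaRG cells, plated 48 h then switched to serum-free induction medium, were exposed in duplicate for 48 h to eight half-log concentrations up to 100 uM in 0.5% DMSO; MMP1 mRNA measured by qRT-PCR, normalized to ACTB, GAPDH, POLR2A.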

[18] = read-out: Cytochrome P450 (CYP24A1_1), CYP24A1 (gene 1591); test: LTEA_HepaRG_CYP24A1_1: Life Technologies and Expression Analysis (LTEA) Assay for Cytochrome P450 (CYP24A1_1) using HepaRG (AID 2283671; active = hit-call score of the fitted dose curve at least 0.9, where 1 is the maximum; inactive = score below 0.9); details: mRNA level, 48 h; actives raise or lower the signal
How it was run: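 HepaRG, 48 h exposure, 8-pt half-log series from 100 uM in 0.5% DMSO, duplicates. Readout: TaqMan qRT-PCR of CYP24A1 mRNA, housekeeping-normalized (ACTB/GAPDH/POLR2A). Bidirectional curve fit vs DMSO baseline.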

Measured: AC50

Broad substrate specificity ATP-binding cassette transporter ABCG2 (Homo sapiens), sequence (Q9UNQ0 whole entry, looked up): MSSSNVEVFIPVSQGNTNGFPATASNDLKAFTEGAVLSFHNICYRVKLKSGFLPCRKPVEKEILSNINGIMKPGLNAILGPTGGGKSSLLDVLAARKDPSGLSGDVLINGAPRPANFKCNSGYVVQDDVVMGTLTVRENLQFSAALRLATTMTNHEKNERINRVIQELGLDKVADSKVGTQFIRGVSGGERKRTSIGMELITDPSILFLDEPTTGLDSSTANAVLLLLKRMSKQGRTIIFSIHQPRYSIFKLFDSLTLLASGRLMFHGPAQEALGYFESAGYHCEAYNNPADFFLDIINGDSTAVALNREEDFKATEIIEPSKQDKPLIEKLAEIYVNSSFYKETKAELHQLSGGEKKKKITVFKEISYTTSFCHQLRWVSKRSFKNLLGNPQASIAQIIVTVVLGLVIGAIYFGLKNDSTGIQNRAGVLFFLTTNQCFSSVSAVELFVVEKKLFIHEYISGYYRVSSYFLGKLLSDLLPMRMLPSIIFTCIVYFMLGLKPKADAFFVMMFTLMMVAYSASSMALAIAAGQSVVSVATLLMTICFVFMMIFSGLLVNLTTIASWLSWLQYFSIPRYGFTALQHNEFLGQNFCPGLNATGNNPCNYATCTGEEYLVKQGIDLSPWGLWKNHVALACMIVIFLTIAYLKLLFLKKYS

Cc1ccccc1CO[C@@H]1C[C@@]2(C(C)C)CC[C@]1(C)O2
active: [7] 28 µM | [9] 21.6 µM
not listed: [16] | [17] | [18]
inactive: all other assays above

CC(C)C(=O)OCC(C)(C)C(OC(=O)C(C)C)C(C)C (stereo not given)
inactive: [1] | [2] | [3] | [11]

Clc1ccc(C(c2ccccc2Cl)C(Cl)(Cl)Cl)cc1 (stereo not given)
inactive: [1] | [2] | [3]

Oc1ccc(C(c2ccc(O)cc2)(C(F)(F)F)C(F)(F)F)cc1
active: [2] 53 µM | [7] 21.7 µM | [9] 11 µM | [11] 52.8 µM
inactive: [1] | [3]

O=C(O)C(F)(F)C(F)(F)C(F)(F)C(F)(F)C(F)(F)C(F)(F)C(F)(F)C(F)(F)C(F)(F)F
active: [16] 23.3 µM | [17] 72.2 µM | [7] 22.7 µM | [9] 38.3 µM
inactive: [1] | [2] | [3] | [11] | [18]

CO/C=C(/C(=O)OC)c1ccccc1COc1cccc(C(F)(F)F)n1
active: [1] 14.5 µM | [2] 7.84 µM | [11] 13.2 µM
inactive: [3]

C1CC2OC2CC1C1CO1 (stereo not given)
inactive: [1] | [2] | [3]

C[C@]12CCC(=O)C=C1CC[C@@H]1[C@@H]2CC[C@]2(C)C(=O)CC[C@@H]12
active: [11] 26.8 µM
inactive: [1] | [2] | [3] | [7] | [9]

O=C(O)C(F)(F)C(F)(F)C(F)(F)C(F)(F)C(F)(F)C(F)(F)C(F)(F)C(F)(F)F
active: [9] 21.8 µM
inactive: [1] | [2] | [3] | [7] | [11]

Cc1ccccc1O
inactive: [1] | [2] | [3] | [11]

Oc1c(Cl)c(Cl)c(Cl)c(Cl)c1Cl
inactive: [1] | [2] | [3] | [9] | [11]
active: [7] 8.93 µM

CCNc1nc(NC(C)C)nc(SC)n1
active: [6] 1.42 µM | [8] 0.262 µM | [15] 3.97 µM
inactive: [1] | [2] | [3] | [4] | [10] | [11] | [13] | [14]

O=C(N[C@H]1CN2CCC1CC2)c1cc2ccoc2cn1
inactive: [1] | [2] | [3]

From PubChem BioAssay (EPA / NIEHS)
